Measured values reported in PubChem BioAssay AID1159580 (chemical genetic matrix, 2015).
The whole screen tested about 5,500 compounds, of which about 2,000 (36%) were called active. Roughly 18% stayed inconclusive and do not appear here. The list shows a part of the results. A number with no mark means an inactive call. No stated cut-off is given here; in the data, active means normalized growth mostly below about 0.91 (no sharp cut-off); inconclusive means no clear call, values can overlap the other calls; inactive means mostly above about 0.92.

Test: chemical genetic growth profiling, strain panel (AID 1159580);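 further: tested at 20 µM; growth read once vehicle control cultures reached saturation at 30 °C; 1 = growth at the plate median or of vehicle wells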
Conditions: growth OD

With `CCN(CC)C(C)CN1c2ccccc2Sc2ccccc21` (configuration not stated) the normalized growth (S. cerevisiae deletion strains, locus YJR075W, strain HOC1, stronger effect = lower value) was 0.937, the normalized growth (S. cerevisiae deletion strains, locus YKL009W, strain mrt4, stronger effect = lower value) was 0.888 and the normalized growth (S. cerevisiae deletion strains, locus YKL068W, stronger effect = lower value) was 0.965. The normalized growth (S. cerevisiae deletion strains, locus YKL085W, strain MDH1 (second series), stronger effect = lower value) was 0.972, the normalized growth (S. cerevisiae deletion strains, locus YKL085W, strain MDH1, stronger effect = lower value) was 0.972 and the normalized growth (S. cerevisiae deletion strains, locus YKL160W, strain elf1, stronger effect = lower value) was 0.907. For the same molecule, the normalized growth (S. cerevisiae deletion strains, locus YKL190W, strain CNB1, stronger effect = lower value) was 0.985, the normalized growth (S. cerevisiae deletion strains, locus YKR001C, strain vps1, stronger effect = lower value) was 1.02 and the normalized growth (S. cerevisiae deletion strains, locus YKR026C, strain gcn3, stronger effect = lower value) was 1.01. The normalized growth (S. cerevisiae deletion strains, locus YKR091W, strain srl3, stronger effect = lower value) was 0.986, the normalized growth (S. cerevisiae deletion strains, locus YLL001W, strain dnm1, stronger effect = lower value) was 0.911 and the normalized growth (S. cerevisiae deletion strains, locus YLL026W, stronger effect = lower value) was 0.962. It also gave a normalized growth (S. cerevisiae deletion strains, locus YLL041C, strain sdh2, stronger effect = lower value) of 0.981, a normalized growth (S. cerevisiae deletion strains, locus YLR027C, strain aat2, stronger effect = lower value) of 0.961 and a normalized growth (S. cerevisiae deletion strains, locus YLR039C, strain RIC1, stronger effect = lower value) of 1.1. It also gave a normalized growth (S. cerevisiae deletion strains, locus YLR058C, strain SHM2, stronger effect = lower value) of 0.963, a normalized growth (S. cerevisiae deletion strains, locus YLR102C, strain apc9, stronger effect = lower value) of 0.965 and a normalized growth (S. cerevisiae deletion strains, locus YLR113W, strain HOG1, stronger effect = lower value) of 1.08. For the same molecule, the normalized growth (S. cerevisiae deletion strains, locus YLR221C, strain rsa3, stronger effect = lower value) was 0.949, the normalized growth (S. cerevisiae deletion strains, locus YLR258W, strain gsy2, stronger effect = lower value) was 0.922 and the normalized growth (S. cerevisiae deletion strains, locus YLR262C, strain YPT6 (second series), stronger effect = lower value) was 1.05. For the same molecule, the normalized growth (S. cerevisiae deletion strains, locus YLR262C, strain YPT6, stronger effect = lower value) was 1.17, the normalized growth (S. cerevisiae deletion strains, locus YLR268W, strain sec22, stronger effect = lower value) was 0.924 and the normalized growth (S. cerevisiae deletion strains, locus YLR320W, strain mms22, stronger effect = lower value) was 0.875 (active). The normalized growth (S. cerevisiae deletion strains, locus YLR330W, strain CHS5, stronger effect = lower value) was 0.975, the normalized growth (S. cerevisiae deletion strains, locus YLR342W, strain FKS1 (second series), stronger effect = lower value) was 0.895 and the normalized growth (S. cerevisiae deletion strains, locus YLR342W, strain FKS1, stronger effect = lower value) was 0.879 (active). For the same molecule, the normalized growth (S. cerevisiae deletion strains, locus YLR357W, strain rsc2, stronger effect = lower value) was 1.01, the normalized growth (S. cerevisiae deletion strains, locus YLR370C, strain arc18, stronger effect = lower value) was 0.952 and the normalized growth (S. cerevisiae deletion strains, locus YLR371W, strain rom2, stronger effect = lower value) was 0.955. The normalized growth (S. cerevisiae deletion strains, locus YLR384C, strain iki3, stronger effect = lower value) was 1, the normalized growth (S. cerevisiae deletion strains, locus YLR418C, strain cdc73, stronger effect = lower value) was 0.844 and the normalized growth (S. cerevisiae deletion strains, locus YML016C, strain PPZ1, stronger effect = lower value) was 0.985. The normalized growth (S. cerevisiae deletion strains, locus YML032C, strain rad52, stronger effect = lower value) was 0.951, the normalized growth (S. cerevisiae deletion strains, locus YML120C, strain ndi1, stronger effect = lower value) was 1 and the normalized growth (S. cerevisiae deletion strains, locus YML124C, strain tub3, stronger effect = lower value) was 0.964. The normalized growth (S. cerevisiae deletion strains, locus YMR058W, strain fet3, stronger effect = lower value) was 0.933, the normalized growth (S. cerevisiae deletion strains, locus YMR078C, strain ctf18, stronger effect = lower value) was 0.959 and the normalized growth (S. cerevisiae deletion strains, locus YMR125W, strain sto1, stronger effect = lower value) was 1. The normalized growth (S. cerevisiae deletion strains, locus YMR129W, stronger effect = lower value) was 0.995, the normalized growth (S. cerevisiae deletion strains, locus YMR205C, strain PFK2, stronger effect = lower value) was 0.912 and the normalized growth (S. cerevisiae deletion strains, locus YMR223W, strain ubp8, stronger effect = lower value) was 0.944. The normalized growth (S. cerevisiae deletion strains, locus YMR231W, strain pep5, stronger effect = lower value) was 1.01, the normalized growth (S. cerevisiae deletion strains, locus YMR263W, strain SAP30, stronger effect = lower value) was 0.952 and the normalized growth (S. cerevisiae deletion strains, locus YMR307W, strain GAS1, stronger effect = lower value) was 0.902. For the same molecule, the normalized growth (S. cerevisiae deletion strains, locus YNL067W, strain RPL9B, stronger effect = lower value) was 0.91, the normalized growth (S. cerevisiae deletion strains, locus YNL071W, strain lat1, stronger effect = lower value) was 0.99 and the normalized growth (S. cerevisiae deletion strains, locus YNL128W, strain TEP1, stronger effect = lower value) was 0.987. For the same molecule, the normalized growth (S. cerevisiae deletion strains, locus YNL153C, strain GIM3, stronger effect = lower value) was 0.963, the normalized growth (S. cerevisiae deletion strains, locus YNL183C, strain NPR1, stronger effect = lower value) was 0.961 and the normalized growth (S. cerevisiae deletion strains, locus YNL209W, strain ssb2, stronger effect = lower value) was 0.891 (active). It also gave a normalized growth (S. cerevisiae deletion strains, locus YNL233W, strain BNI4, stronger effect = lower value) of 0.948, a normalized growth (S. cerevisiae deletion strains, locus YNL248C, strain rpa49, stronger effect = lower value) of 0.954 and a normalized growth (S. cerevisiae deletion strains, locus YNL250W, strain rad50, stronger effect = lower value) of 0.98. The normalized growth (S. cerevisiae deletion strains, locus YNL271C, strain bni1, stronger effect = lower value) was 0.971, the normalized growth (S. cerevisiae deletion strains, locus YNL298W, strain CLA4, stronger effect = lower value) was 0.959 and the normalized growth (S. cerevisiae deletion strains, locus YNL307C, strain MCK1, stronger effect = lower value) was 0.89 (active). It also gave a normalized growth (S. cerevisiae deletion strains, locus YNL322C, strain KRE1 (second series), stronger effect = lower value) of 0.96, a normalized growth (S. cerevisiae deletion strains, locus YNL322C, strain KRE1, stronger effect = lower value) of 0.986 and a normalized growth (S. cerevisiae deletion strains, locus YNR049C, strain mso1, stronger effect = lower value) of 0.985. For the same molecule, the normalized growth (S. cerevisiae deletion strains, locus YNR052C, strain pop2, stronger effect = lower value) was 0.967, the normalized growth (S. cerevisiae deletion strains, locus YOL006C, strain TOP1, stronger effect = lower value) was 0.458 (active) and the normalized growth (S. cerevisiae deletion strains, locus YOL012C, strain htz1) was 1. The normalized growth (S. cerevisiae deletion strains, locus YOL147C, strain pex11, stronger effect = lower value) was 0.961, the normalized growth (S. cerevisiae deletion strains, locus YOR001W, strain rrp6, stronger effect = lower value) was 0.97 and the normalized growth (S. cerevisiae deletion strains, locus YOR061W, strain CKA2, stronger effect = lower value) was 0.988. The normalized growth (S. cerevisiae deletion strains, locus YOR069W, strain VPS5, stronger effect = lower value) was 0.985, the normalized growth (S. cerevisiae deletion strains, locus YOR070C, strain gyp1, stronger effect = lower value) was 0.933 and the normalized growth (S. cerevisiae deletion strains, locus YOR080W, strain dia2, stronger effect = lower value) was 1. For the same molecule, the normalized growth (S. cerevisiae deletion strains, locus YOR083W, strain WHI5, stronger effect = lower value) was 0.841 (active), the normalized growth (S. cerevisiae deletion strains, locus YOR106W, strain vam3, stronger effect = lower value) was 0.803 (active) and the normalized growth (S. cerevisiae deletion strains, locus YOR136W, strain idh2, stronger effect = lower value) was 0.965. For the same molecule, the normalized growth (S. cerevisiae deletion strains, locus YOR144C, strain elg1, stronger effect = lower value) was 0.955, the normalized growth (S. cerevisiae deletion strains, locus YOR184W, strain ser1, stronger effect = lower value) was 0.94 and the normalized growth (S. cerevisiae deletion strains, locus YOR231W, strain MKK1, stronger effect = lower value) was 1.04. The normalized growth (S. cerevisiae deletion strains, locus YOR265W, strain rbl2, stronger effect = lower value) was 0.986, the normalized growth (S. cerevisiae deletion strains, locus YOR270C, strain vph1, stronger effect = lower value) was 0.67 (active) and the normalized growth (S. cerevisiae deletion strains, locus YOR290C, strain snf2, stronger effect = lower value) was 0.89. The normalized growth (S. cerevisiae deletion strains, locus YOR316C, strain cot1, stronger effect = lower value) was 0.942, the normalized growth (S. cerevisiae deletion strains, locus YPL051W, strain arl3, stronger effect = lower value) was 0.831 (active) and the normalized growth (S. cerevisiae deletion strains, locus YPL055C, strain LGE1, stronger effect = lower value) was 0.89. For the same molecule, the normalized growth (S. cerevisiae deletion strains, locus YPL078C, strain atp4, stronger effect = lower value) was 0.87 (active), the normalized growth (S. cerevisiae deletion strains, locus YPL106C, strain sse1, stronger effect = lower value) was 0.927 and the normalized growth (S. cerevisiae deletion strains, locus YPL240C, strain hsp82, stronger effect = lower value) was 0.977. For the same molecule, the normalized growth (S. cerevisiae deletion strains, locus YPL241C, strain CIN2, stronger effect = lower value) was 0.996, the normalized growth (S. cerevisiae deletion strains, locus YPL256C, strain CLN2, stronger effect = lower value) was 1.05 and the normalized growth (S. cerevisiae deletion strains, locus YPR119W, strain clb2, stronger effect = lower value) was 0.954. It also gave a normalized growth (S. cerevisiae deletion strains, locus YPR141C, strain kar3, stronger effect = lower value) of 0.957, a normalized growth (S. cerevisiae deletion strains, locus YPR163C, strain tif3, stronger effect = lower value) of 0.949 and a normalized growth (S. cerevisiae deletion strains, locus YPR167C, strain met16, stronger effect = lower value) of 0.936. For the same molecule, the normalized growth (S. cerevisiae deletion strains, strain wtn01, stronger effect = lower value) was 0.957 and the normalized growth (S. cerevisiae strains, strain wild type, stronger effect = lower value) was 1.
